# PubChem BioAssay (EPA / NIEHS)
# Active and inactive are the calls of the source. The calls were made as follows: active = hit-call score of the fitted dose curve at least 0.9, where 1 is the maximum; inactive = score below 0.9.
# Read-out: Matrix Metallopeptidase 9 (MMP9), MMP9 (gene 4318)
# Assay: BSK_KF3CT_MMP9: BioMAP Diversity Plus: KF3CT Assay for Matrix Metallopeptidase 9 (MMP9) Biomarker Activity (AID 2283074)
# Settings: primary human keratinocytes with fibroblasts; actives raise or lower the signal
# Experimental: BSK_KF3CT is a cell-based, multiplexed-readout assay that uses keratinocytes and foreskin fibroblasts, a human skin primary cell co-culture, with measurements taken at 24 hours after chemical dosing in a 96-well plate.BSK_KF3CT_MMP9 is an assay component measured in the BSK_KF3CT assay. It measures MMP-9 antibody related to regulation of gene expression using ELISA technology.Data from the assay component BSK_KF3CT_MMP9 was analyzed into 1 assay endpoint. This assay endpoint, BSK_KF3CT_MMP9, was analyzed with bidirectional fitting relative to DMSO as the negative control and baseline of activity. Using a type of binding reporter, gain or loss-of-signal activity can be used to understand changes in the signaling as they relate to the gene MMP9. Furthermore, this assay endpoint can be referred to as a primary readout, because this assay has produced multiple assay endpoints where this one serves a signaling function. To generalize the intended target to other relatable targets, this assay endpoint is annotated to the protease intended target family, where the subfamily is matrix metalloproteinase.
# The levels of cell surface (or secreted, indicated by the prefix "s") biomarker endpoints were measured by ELISA. Overt cytotoxicity to cells in confluent adherent cultures (all systems other than the BT system) was assessed by measuring total protein levels using sulforhodamine B (SRB) staining in parallel cultures at the time of biomarker measurements, indicated as SRB endpoints. For proliferation assays for adherent cell types, individual cell types are cultured at sub-confluence and relative cell numbers quantified by SRB staining at time points optimized for each system (48 h: 3C and CASM3C systems; 72 h: BT and HDF3CGF systems; 96 h: SAg system). SRB was performed by staining cells with 0.1% SRB after fixation with 10% TCA and reading wells at 560 nm.Viability and proliferation of PBMC (T cells) was quantified by Alamar Blue reduction for the SAg and BT systems. For PBMC viability (referred to as PBMC Cytotoxicity within the assay endpoint names), cells were plated (75,000/well in a 96-well plate) and then chemical samples added for 1 h before addition of activators, SEB and TSST-1 (20 ng/mL final concentration each). Cells were incubated for 90 h. Then, Alamar Blue (20 uL/well) (Invitrogen, Cat DAL1100) was added for 6 h, and the plates were read with a fluorescence microplate reader at 546/580 nm (excitation/emission). For PBMC proliferation, cells were plated and activated as above but incubated for only 16 h prior to addition of Alamar Blue. Plates were read after 6 h.
Compound,outcome,AC50
Cc1c2ccccc2c(C)c2c1ccc1ccccc12,inactive,–
C[C@]12CC[C@@H]3c4ccc(O)cc4CC[C@H]3[C@@H]1CCC2=O,inactive,–
CC1(C)NC(=O)N(c2ccc([N+](=O)[O-])c(C(F)(F)F)c2)C1=O,inactive,–
Cc1ccc2oc(CN(Cc3ccccc3)C(=O)Nc3c(F)cc(F)cc3F)c(-c3ccc(Cl)cc3)c2c1,inactive,–
CC/C(=C(/CC)c1ccc(O)cc1)c1ccc(O)cc1,–,12.3 µM (active)
O=C(O)c1ccccc1C(=O)OCc1ccccc1,inactive,–
CCN(CC)C(=O)c1cc(S(=O)(=O)Cc2ccccc2)c(N2CCC(c3ccccc3)CC2)cc1N(CC)CCN(C)C,–,24 µM (active)
CCCC(=O)OCCC(C)C,inactive,–
CCCCCCCCOC(=O)c1cc(O)c(O)c(O)c1,–,8.92 µM (active)
O=C(Nc1ccc(Cl)cc1)Nc1ccc(Cl)c(Cl)c1,–,1.49 µM (active)
CCOC(=O)O[C@H](C)OC(=O)c1ccc2c(c1)cc(C(=O)NC1CCN(C(C)C)CC1)n2Cc1cc(-c2ccc(Cl)s2)on1,–,8.39 µM (active)
Cc1cn([C@H]2C[C@H](N=[N+]=[N-])[C@@H](CO)O2)c(=O)[nH]c1=O,inactive,–
CCCCCCCCCC(=O)O,inactive,–
COc1ccc2cc(S(=O)(=O)N[C@H](CC(=O)N[C@H](Cc3ccc(CN4[C@H](C)CCC[C@@H]4C)cc3)C(=O)N(C)C(C)C)c3ccc4c(c3)OCO4)ccc2c1,–,32.8 µM (active)
CCCCOC(=O)c1ccc(O)cc1,inactive,–
CC[C@@H]1C[C@H](N(Cc2cc(C(F)(F)F)cc(C(F)(F)F)c2)C(C)=O)c2cc(C(F)(F)F)ccc2N1C(=O)OC(C)C,inactive,–
CC(O)CC(C)(C)O (stereo not given),inactive,–
c1ccc2ccccc2c1,inactive,–
Cc1cc(F)ccc1-c1cc(N2CC[C@@H](O)[C@H]2CO)ncc1N(C)C(=O)C(C)(C)c1cc(C(F)(F)F)cc(C(F)(F)F)c1,–,12.3 µM (active)
C[C@]12CC[C@@H]3c4ccc(O)cc4CC[C@H]3[C@@H]1CC[C@H]2O,inactive,–

Compound,outcome,AC50
OC12N=C(c3ccccc3)SC1Cc1cc(Cl)ccc12 (stereo not given),inactive,–
Cc1cc2c(cc1C(F)(F)F)N(C(=O)Nc1ccc(Oc3cccnc3C)nc1)CC2,–,29.8 µM (active)
O=c1c(-c2ccc(O)cc2)coc2cc(O)cc(O)c12,–,20 µM (active)
COc1cc(C(=O)NC2CCN(C)CC2)ccc1Nc1ncc2c(n1)N(C1CCCC1)CC(F)(F)C(=O)N2C,–,18.6 µM (active)
c1ccc(C[n+]2cccc3ccccc32)cc1,inactive,–
Cc1ccc(C(C)C)cc1,inactive,–
O=C1O[C@H]([C@@H](O)CO)C(O)=C1O,inactive,–
Clc1cc(Cl)c2c(c1)N=C1CCCCCN1C2,inactive,–
Cc1occc1C(=O)Nc1ccc(C(=O)N2CCC(F)(F)/C(=C\C(=O)N3CCC(N4CCCCC4)CC3)c3ccccc32)cc1,inactive,–
CC1=CC(=O)/C(=C(/C)O)C(=O)O1,inactive,–
Oc1ccccc1,inactive,–
Cc1oc2c(NC(=O)c3c(Cl)cccc3Cl)cccc2c1C(C)(C)O,inactive,–
CCCCCCCCOc1ccc(C(=O)c2ccccc2)c(O)c1,inactive,–
CCCCCCCCCCCC[N+](C)(C)C,–,30.7 µM (active)
CCN(Cc1cccc(S(=O)(=O)O)c1)c1ccc(C(=C2C=CC(=[N+](CC)Cc3cccc(S(=O)(=O)O)c3)C=C2)c2ccccc2S(=O)(=O)[O-])cc1,inactive,–
CCCCCc1ccc(N)cc1,–,13.7 µM (active)
O=C=NCCCCCCN=C=O,inactive,–
CCO[Si](CCCNC(N)=O)(OCC)OCC,inactive,–
NC(=O)c1nc(-c2cccc(-c3cc(F)ccc3OCC(F)(F)C(F)(F)F)c2)n[nH]1,–,39.7 µM (active)
O=C(OCCCCCCOC(=O)c1ccccc1)c1ccccc1,inactive,–
